{"source": "PubChem BioAssay (Tox21)", "note": "Inconclusive results are not listed. Values without a mark were called inactive. Calls of active or inactive are those of the source. Calls follow the shape of the dose curve; as a rule, active = well fitted cell-killing curve with a large enough effect in the repeat runs; inconclusive = weak or mixed curves, or effect the other way; inactive = flat fitted curve, though single readings scatter. % is scaled to controls: 0 for no effect and ±100 for the full control effect."}
{"experiment": "cAMP Responsive Elements (CRE) small molecule antagonists, cell-based qHTS assay: qHTS cell viability counter screen (AID 2060913); also: nearly all actives have a fitted effect of over 40% in size", "conditions": "CRE-bla HEK293T viability, CellTiter-Glo luminescence, 5 h; series mostly up to 92.4 µM; viability change, negative = cytotoxic: at the top concentration", "outline": "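Steps: cells plated and held 18 hrs at 37 C/5% CO2; compounds and NKH477 (0.25 uM final) added; 3 hrs incubation; reporter substrate read; CellTiter-Glo added to measure cytotoxicity by luminescence.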"}
{"smiles": "CCC(C)(CCC(C)C)C(=O)O", "note": "(centres undefined)", "viability change, negative = cytotoxic": "6.83%"}
{"smiles": "C1CNCCN1", "Potency": "inactive"}
{"smiles": "O=C(OC(=O)c1ccccc1)c1ccccc1", "viability change, negative = cytotoxic": "-9.24%"}
{"smiles": "O=C(OCc1ccccc1)c1ccc(O)cc1", "Potency": "inactive"}
{"smiles": "CN(Cc1cc(Br)cc(Br)c1N)C1CCCCC1", "viability change, negative = cytotoxic": "-7.02% [at 42.5 µM]"}
{"smiles": "CC(C)=CCCC(C)CCOC(=O)C(C)C", "note": "(centres undefined)", "viability change, negative = cytotoxic": "1.89%"}
{"smiles": "N#CC1(c2ccc(F)cc2)CCC(=O)CC1", "viability change, negative = cytotoxic": "-0.779% [at 42.5 µM]"}
{"smiles": "Cc1cnc(C(=O)NCCc2ccc(S(=O)(=O)NC(=O)NC3CCCCC3)cc2)cn1", "Potency": "inactive"}
{"smiles": "CCN(Cc1ccccc1)c1ccccc1", "viability change, negative = cytotoxic": "-15.9%"}
{"smiles": "CC(=O)Nc1ccc(/C=N/NC(N)=S)cc1", "viability change, negative = cytotoxic": "0.575% [at 42.5 µM]"}
{"smiles": "NCCc1cnc[nH]1", "viability change, negative = cytotoxic": "3.34% [at 42.5 µM]"}
{"smiles": "COc1ccccc1OCC(O)CN1CCN(CC(=O)Nc2c(C)cccc2C)CC1", "note": "(centres undefined)", "viability change, negative = cytotoxic": "-0.136% [at 42.5 µM]"}
{"smiles": "NCCS", "viability change, negative = cytotoxic": "4.72% [at 42.5 µM]"}
{"smiles": "CC(C)=CCC/C(C)=C\\C#N", "viability change, negative = cytotoxic": "3.46%"}
{"smiles": "Cc1c(-c2ccc(O)cc2)n(Cc2ccc(OCCN3CCCCCC3)cc2)c2ccc(O)cc12", "viability change, negative = cytotoxic": "-3.26% [at 42.5 µM]"}
{"smiles": "COc1cc([C@@H]2c3cc4c(cc3[C@H](O)[C@H]3COC(=O)[C@H]23)OCO4)cc(OC)c1OC", "Potency": "inactive"}
{"smiles": "[O]=[Bi]", "viability change, negative = cytotoxic": "-2.63% [at 8.39 µM]"}
{"smiles": "C=Cc1c(C)c2cc3[nH]c(cc4nc(cc5nc(cc1[nH]2)C(C)=C5CCC(=O)O)C(CCC(=O)O)=C4C)c(C)c3C=C", "viability change, negative = cytotoxic": "1.81% [at 42.5 µM]"}
{"smiles": "CC/C=C\\CCOC(=O)c1ccccc1O", "viability change, negative = cytotoxic": "0.413%"}
{"experiment": "cAMP Responsive Elements (CRE) small molecule agonists, cell-based qHTS assay: qHTS cell viability counter screen (AID 2060914); also: nearly all actives have a fitted effect of over 50% in size", "conditions": "CRE-bla HEK293T viability, CellTiter-Glo luminescence, 5 h; series mostly up to 92.4 µM; activity change, negative = cytotoxicity: at the top concentration", "outline": "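Cytotoxicity was measured as ATP luminescence (CellTiter-Glo, 30 min at room temperature) in the same wells as the CRE-bla FRET read-out. HEK293T CRE-bla cells had 3 h compound exposure at 37C/5% CO2.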"}
{"smiles": "CN(C)c1ccc(/C=C/c2ccc([N+](=O)[O-])cc2)cc1", "activity change, negative = cytotoxicity": "5.22% [at 8.39 µM]"}
{"smiles": "O=C(O[C@@H](C(=O)O)[C@@H](OC(=O)c1ccccc1)C(=O)O)c1ccccc1", "activity change, negative = cytotoxicity": "-9.84%"}
{"smiles": "CCCCCCCCCCO", "Potency": "inactive"}
{"smiles": "CC(=O)Oc1ccc2c(c1)CC[C@@H]1[C@@H]2CC[C@]2(C)[C@@H](O)CC[C@@H]12", "activity change, negative = cytotoxicity": "24.2% [at 42.5 µM]"}
{"smiles": "c1ccncc1", "Potency": "inactive"}
{"smiles": "Cc1ccc(Br)cc1", "activity change, negative = cytotoxicity": "2.9%"}
{"smiles": "OC1(c2ccccc2)CCNCC1", "activity change, negative = cytotoxicity": "-0.506% [at 42.5 µM]"}
{"smiles": "O=C(N[C@@H](Cc1ccccc1)[C@@H](O)C(=O)N1C[C@@H](O)[C@@H](O)C1)c1cc2cc(Cl)ccc2[nH]1", "activity change, negative = cytotoxicity": "10.1%"}
{"smiles": "CN(C)c1cc(NC(=O)CNC(C)(C)C)c(O)c2c1C[C@H]1C[C@H]3[C@H](N(C)C)C(=O)C(C(N)=O)=C(O)[C@@]3(O)C(=O)C1=C2O", "activity change, negative = cytotoxicity": "8.96% [at 42.5 µM]"}
{"smiles": "CC(C)[C@@H]1CC[C@@H](C)CC1=O", "Potency": "inactive"}
{"smiles": "O=Nc1ccc(O)cc1", "Potency": "inactive"}
{"smiles": "CCOC(=O)c1ccc(O)cc1", "Potency": "inactive"}
{"smiles": "CCCCOCCOC(=O)CCCCCCCCC(=O)OCCOCCCC", "activity change, negative = cytotoxicity": "-1.06%"}
{"smiles": "COc1cc(NS(=O)(=O)c2ccc(N)cc2)nc(OC)n1", "activity change, negative = cytotoxicity": "-3.22% [at 42.5 µM]"}
{"smiles": "O=C(CCS)OCC(COC(=O)CCS)(COC(=O)CCS)COC(=O)CCS", "activity change, negative = cytotoxicity": "-2.73%"}
{"smiles": "Cn1cnc2c1c(=O)[nH]c(=O)n2C", "Potency": "inactive"}
{"smiles": "C1CCC2=NCCCN2CC1", "activity change, negative = cytotoxicity": "20.7%"}
{"smiles": "CCN(CCC#N)c1ccc(N=Nc2ccc([N+](=O)[O-])cc2)cc1", "activity change, negative = cytotoxicity": "14.7%"}
{"smiles": "Cc1c(Cl)cccc1[N+](=O)[O-]", "activity change, negative = cytotoxicity": "-15.1%"}
{"smiles": "CC1CC(C)C(=O)C1=O", "note": "(centres undefined)", "activity change, negative = cytotoxicity": "4.1%"}
{"smiles": "CC1=CC(=C(c2ccc(N)cc2)c2ccc(N)cc2)C=CC1=N", "activity change, negative = cytotoxicity": "-0.199% [at 8.39 µM]"}
{"smiles": "CCC(C)(CCC(C)C)C(=O)O", "note": "(centres undefined)", "activity change, negative = cytotoxicity": "9.69%"}
{"smiles": "C1CNCCN1", "Potency": "inactive"}
{"smiles": "O=C(OC(=O)c1ccccc1)c1ccccc1", "activity change, negative = cytotoxicity": "0.369%"}
{"smiles": "O=C(OCc1ccccc1)c1ccc(O)cc1", "Potency": "inactive"}
{"smiles": "CN(Cc1cc(Br)cc(Br)c1N)C1CCCCC1", "activity change, negative = cytotoxicity": "-11.8% [at 42.5 µM]"}
{"smiles": "CC(C)=CCCC(C)CCOC(=O)C(C)C", "note": "(centres undefined)", "activity change, negative = cytotoxicity": "16.1%"}
{"smiles": "N#CC1(c2ccc(F)cc2)CCC(=O)CC1", "activity change, negative = cytotoxicity": "-0.796% [at 42.5 µM]"}
{"smiles": "Cc1cnc(C(=O)NCCc2ccc(S(=O)(=O)NC(=O)NC3CCCCC3)cc2)cn1", "Potency": "inactive"}
{"smiles": "CCN(Cc1ccccc1)c1ccccc1", "activity change, negative = cytotoxicity": "-14.4%"}
{"smiles": "CC(=O)Nc1ccc(/C=N/NC(N)=S)cc1", "activity change, negative = cytotoxicity": "1.4% [at 42.5 µM]"}
{"smiles": "NCCc1cnc[nH]1", "activity change, negative = cytotoxicity": "11% [at 42.5 µM]"}
{"smiles": "COc1ccccc1OCC(O)CN1CCN(CC(=O)Nc2c(C)cccc2C)CC1", "note": "(centres undefined)", "activity change, negative = cytotoxicity": "-2.08% [at 42.5 µM]"}
{"smiles": "NCCS", "activity change, negative = cytotoxicity": "5.1% [at 42.5 µM]"}
{"smiles": "CC(C)=CCC/C(C)=C\\C#N", "activity change, negative = cytotoxicity": "-3.87%"}
{"smiles": "Cc1c(-c2ccc(O)cc2)n(Cc2ccc(OCCN3CCCCCC3)cc2)c2ccc(O)cc12", "activity change, negative = cytotoxicity": "-10.5% [at 42.5 µM]"}
{"smiles": "COc1cc([C@@H]2c3cc4c(cc3[C@H](O)[C@H]3COC(=O)[C@H]23)OCO4)cc(OC)c1OC", "Potency": "inactive"}
{"smiles": "[O]=[Bi]", "activity change, negative = cytotoxicity": "-8.94% [at 8.39 µM]"}
{"smiles": "C=Cc1c(C)c2cc3[nH]c(cc4nc(cc5nc(cc1[nH]2)C(C)=C5CCC(=O)O)C(CCC(=O)O)=C4C)c(C)c3C=C", "activity change, negative = cytotoxicity": "-0.262% [at 42.5 µM]"}
{"smiles": "CC/C=C\\CCOC(=O)c1ccccc1O", "activity change, negative = cytotoxicity": "-2.59%"}
